Records with an inconclusive call do not appear. Calls of active or inactive are those of the source. Calls follow the shape of the dose curve; as a rule, active = well fitted cell-killing curve with a large enough effect; inconclusive = small, poorly fitted or top-dose-only effect, or effect the other way; inactive = no such curve, though single readings can be large or run the other way.
Potency is read from the fitted curve at half-maximal effect.

The assay can be described thus: Quantitative High-Throughput drug screen in 47 multiple myeloma cell lines against the NCATS MIPE library collection: KMS28BM_JCRB cell viability assay (AID 1919874). Also: nearly all actives have a fitted effect of over 35% in size. As to conditions: CellTiter-Glo ATP, 48 h; series mostly up to 45.8 µM; viability, % of control: at the top concentration. The gist of the method:
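MIPE 4.0 approved/investigational drugs; 500 cells/well; 48 h 37 °C humidified 5% CO2; CTG luminescence readout; DMSO = 100%, media = 0% viability.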
On to `COc1nccc(-c2c(-c3ccc(F)cc3)ncn2C2CCNCC2)n1`, for which the Potency was 0.469 µM (active).

For the compound `CC(C)(C)c1nc(-c2cccc(NS(=O)(=O)c3c(F)cccc3F)c2F)c(-c2ccnc(N)n2)s1`, the “viability, % of control” value was 128% (inactive). The same measure, in the same setting: in the case of `CCCCC[C@H](O)C=C[C@H]1[C@H](O)CC(=O)[C@H]1CC=CCCCC(=O)O` it was 95.5% (inactive); in that of `COc1cc(Nc2nc3ccccc3nc2NS(=O)(=O)c2ccc(NC(=O)c3ccc(C)c(OC)c3)cc2)cc(OC)c1`, 106% (inactive). With `Cc1cccc2c1CC[C@H](CN1CCC(c3c(Cl)cccc3Cl)CC1)C[C@@H]2O`, the Potency is 14.8 µM (active). The same measure, in the same setting: in the case of `CN(C(Cc1ccc(OS(=O)(=O)c2cccc3cnccc23)cc1)C(=O)N1CCN(c2ccccc2)CC1)S(=O)(=O)c1cccc2cnccc12` (centres undefined) it was 14.8 µM (active). Same read-out and setting: in the case of `Nc1nc(Cl)nc2c1ncn2[C@@H]1O[C@H](CO)[C@@H](O)[C@H]1F` it was 0.0235 µM (active); in that of `CN1C(=O)C[C@H](C(=O)N[C@@H](Cc2cnc[nH]2)C(=O)N2CCC[C@@H]2C(N)=O)NC1=O`, 8.33 µM (active). Regarding `NS(=O)(=O)c1cc(Cl)c(Cl)c(S(N)(=O)=O)c1`, the “viability, % of control” value was 112% (inactive). Turning to `CCCCc1ccc(NS(=O)(=O)c2ccc(C)c(C(=O)N3CCN(c4cccc(C)c4C)CC3)c2)cc1`, the Potency is 16.6 µM (active). Take `COc1cc2c(cc1OC)CC(=O)N(CCCN(C)C[C@H]1Cc3cc(OC)c(OC)cc31)CC2`: the “viability, % of control” value is 120% (inactive). `CCCCC(C=O)NC(=O)C(CC(C)C)NC(=O)OCc1ccccc1` (centres undefined): the Potency is 23.5 µM (active). As to `O=C(O)C1=CO[C@@H](O[C@@H]2O[C@H](CO)[C@H](O)[C@H](O)[C@H]2O)[C@@H]2C(CO)=CC[C@H]12`, the “viability, % of control” value is 113% (inactive). Take `CCC(C)SSc1ncc[nH]1` (centres undefined): the Potency was 9.35 µM (active). The same measure, in the same setting: in the case of `CNC(=O)c1ccc2c(C(=Nc3cccc(CN(C)C)c3)c3ccccc3)c(O)[nH]c2c1` it was 8.33 µM (active).

In the case of `COc1cc(C=CC(=O)O)ccc1O`, the “viability, % of control” value was 126% (inactive).

As to `CN1C(=O)C(Cc2c[nH]c3ccccc23)NC1=S` (centres undefined), the “viability, % of control” value is 119% (inactive). Take `CNC(=O)[C@H](CC1=CN=C2C=CCC=C12)NC(=O)[C@@H](CC(=O)NO)CC(C)C`: the Potency was 5.9 µM (active). Still for that read-out and setting: the result for `CCn1c(-c2nonc2N)nc2cncc(CNC3CCNCC3)c21` reads 20.9 µM (active); that for `COc1c(C)c2c(c(O)c1CC=C(C)CCC(=O)O)C(=O)OC2`, 2.64 µM (active).

On to `Cc1ccc2c(c1)C(=O)[C@]1(O)CCN(c3ccccc3)C1=N2`, for which the Potency is 10.5 µM (active). Regarding `COc1ccc(-c2cc(=O)c3c(O)cc(O[C@@H]4O[C@H](CO[C@@H]5O[C@@H](C)[C@H](O)[C@@H](O)[C@@H]5O)[C@@H](O)[C@H](O)[C@@H]4O)cc3o2)cc1O`, the “viability, % of control” value is 103% (inactive). Still for that read-out and setting: the result for `Oc1ccc(C=Cc2cc(O)cc(O)c2)cc1` reads 119% (inactive). On to `Nc1ncnc2c1c(-c1cccc(OCc3ccccc3)c1)cn2C1CC(CN2CCC2)C1` (centres undefined), for which the Potency is 2.96 µM (active). For `Cc1cc(NC(=O)Nc2ccc(N(C)C)cc2)c2cc(F)cc(F)c2n1`, the “viability, % of control” value is 112% (inactive). The same measure, in the same setting: the result for `COc1cc2ncnc(Nc3cc(Br)c(O)c(Br)c3)c2cc1OC` reads 75.7% (inactive).

As for `Cc1ccccc1-n1c(Cn2nc(-c3cccc(O)c3)c3c(N)ncnc32)nc2cccc(C)c2c1=O`, the Potency was 7.43 µM (active). Same read-out and setting: the result for `CN1CCN(c2cccc(Nc3nc4c(-c5ccc(S(C)(=O)=O)cc5)cccn4n3)c2)CC1` reads 0.743 µM (active).

As to `O=c1cc(-c2ccc(O)c(O)c2)oc2cc(O)cc(O)c12`, the “viability, % of control” value was 97.4% (inactive). As for `O=S(=O)(O)c1ccc2cc(N=Nc3cc(S(=O)(=O)O)c4cccnc4c3O)ccc2c1`, the Potency was 1.87 µM (active). The same measure, in the same setting: the result for `Clc1ccc(C2(c3ccc(-c4cn[nH]c4)cc3)CCNCC2)cc1` reads 16.6 µM (active). With `CC(C)=CCCC(C)=CCCC(C)=CCCC(C)=CCCC(C)=CCCC(C)=CCCC(C)=CCCC(C)=CCCC(C)=CCO`, the “viability, % of control” value is 109% (inactive).

Regarding `CN1N=C(N)c2cn([C@@H]3O[C@H](COP(=O)(O)O)[C@@H](O)[C@@H]3O)c3ncnc1c23`, the Potency was 23.5 µM (active).

For the compound `CN[C@@H](C)[C@H]1[C@H](O)C[C@@]2(C)[C@@H]3CC[C@H]4C(C)(C)[C@@H](NC)CC[C@@]45C[C@@]35CC[C@]12C`, the “viability, % of control” value is 109% (inactive). On the same count and under the same terms, in the case of `COc1ccnc(CS(=O)c2nc3ccc(OC(F)F)cc3[nH]2)c1OC` (centres undefined) it was 113% (inactive).

Take `CN1CCC[C@H]1CCO[C@](C)(c1ccccc1)c1ccc(Cl)cc1`: the Potency is 5.26 µM (active).

As for `COc1ccc(-c2oc3c(CC=C(C)C)c(O)cc(O)c3c(=O)c2O)cc1`, the Potency was 3.72 µM (active). Turning to `C[C@@]1(c2cc(-c3cncnc3)c(F)cc2F)CCSC(N)=N1`, the Potency is 13.2 µM (active). The same measure, in the same setting: in the case of `COc1c(C)c2c(c(O)c1CC=C(C)CCC(=O)OCCN1CCOCC1)C(=O)OC2` it was 3.32 µM (active).
